# Rows were chosen to be rich in hits. Some 21% of all compounds tested hit in one or more screens of this group.
# CHX counter – Cycloheximide Counterscreen for Small Molecule Inhibitors of Shiga Toxin. cell reporter, cycloheximide protein synthesis inhibition counterscreen. max response, %. 300,000 compounds, 12% hits. AID 2314, 2010; in the data active means max response mostly above about 13%, no sharp cut-off; inactive means mostly below about 14%; further: read at 38.3 µM for the half of the compounds with a filed dose
# NS1 inh – qHTS Assay for Inhibitors of Influenza NS1 Protein Function | Potency, µM (doses to about 46.1 µM) | AID 2326, 2010 | 270,000 compounds, 0.4% hits; calls by dose curve; further: actives are rising curves; nearly all actives have a fitted effect of over 50% in size
#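 Compounds were scored for reversing the slow growth caused by influenza A NS1 in S. cerevisiae, measured by optical density at 600 nm. Assay medium contained 2% galactose at pH 6.0; NS1-free yeast of the same strain were the positive control.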
# Pf growth 96h – Primary qHTS for delayed death inhibitors of the malarial parasite plastid, 96 hour incubation | P. falciparum luciferase reporter growth, 96 h | Potency, µM (doses to about 28.7 µM), usual class: inhibitors | 320,000 compounds, 6.9% hits | AID 504834, 2011
#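 Plates of compound plus infected erythrocytes (2% hematocrit, 0.05% parasitemia final) incubate 96 hours, 37 C, 5% CO2. Detection reagent added; reduced luminescence from the parasites' luciferase reporter flags inhibition.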
# Pf growth 48h – Primary qHTS for delayed death inhibitors of the malarial parasite plastid, 48 hour incubation | P. falciparum luciferase growth in erythrocytes, 48 h | 310,000 compounds, 5.9% hits | Potency, µM (titrated, usually from 28.7 µM), actives largely listed as inhibitors
#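 First compound was added to culture medium, then infected red cells at 0.1% parasitemia and 2% hematocrit (final). After incubation at 37 C under 5% CO2, luciferase detection reagent was dispensed and light output recorded.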
# SARS PLP yeast – qHTS of Yeast-based Assay for SARS-CoV PLP. S. cerevisiae expressing SARS-CoV PLpro, growth rescue. AID 485353, 2010. 330,000 compounds, 0.19% hits. Potency, µM (highest dose often 32.9 µM), most hits filed as activators; calls by dose curve; further: nearly all actives have a fitted effect of over 55% in size
# Shiga inhibitor – A qHTS for Small Molecule Inhibitors of Shiga Toxin; Vero cells, Shiga toxin protein synthesis inhibition reporter; inhibition, % at 38.7 µM; 290,000 compounds, 9.2% hits; AID 2315, 2010; in the data active means inhibition mostly above about 28%, no sharp cut-off; inactive means mostly below about 43%
# Numbers stand for hits; - = inactive; ? = inconclusive; . = no result given; [ ] = remark or other dose. Unless noted, the call rests on the fitted dose curve; in most records, active means well fitted inhibition curve with a large enough effect; inconclusive means small, poorly fitted or top-dose-only effect, or another doubt; inactive means no such curve, though single readings can be large or run the other way.
SMILES,CHX counter,NS1 inh,Pf growth 96h,Pf growth 48h,SARS PLP yeast,Shiga inhibitor
CN1CCN(C(CNC(=O)Nc2ccc(Cl)cc2)c2ccc(F)cc2)CC1 (centres undefined),-,-,?,?,-,-
Cc1cc(=O)oc(C)c1C(=O)NCCC(C)C,-,?,4.15µM,-,-,-
Cc1ccc(C(=O)NNC(=S)NC(=O)c2ccc(Cl)cc2Cl)cc1,-,-,.,-,-,-
CN(C(=O)COC(=O)c1ccc2c(c1)OCO2)c1c(N)n(Cc2ccccc2)c(=O)[nH]c1=O,.,.,-,-,-,.
CCS(=O)(=O)Nc1cccc(C2=NN(S(=O)(=O)c3ccccc3)C(c3ccco3)C2)c1 (centres undefined),-,-,?,?,-,-
COc1ccc(C(CNc2ccc(S(=O)(=O)N3CCN(C)CC3)cc2[N+](=O)[O-])N(C)C)cc1 (centres undefined),.,.,-,-,-,.
Cc1ccc(N2CC(C(=O)Nc3nc4ccc(S(C)(=O)=O)cc4s3)CC2=O)cc1C (centres undefined),-,-,-,-,-,-
COc1ccc(CNC(=O)Nc2cccs2)cc1OC,-,?,?,-,-,-
Cc1cc(C(=O)OCc2nc3ccccc3s2)c(C)o1,52.7,-,.,-,.,105.2
O=C(Nc1cccc(C2=NCCN2)c1)Nc1cccc(C2=NCCN2)c1,.,.,1.2µM,1.69µM,.,.
Cc1ccc(/C=N/NC(=O)c2cccs2)s1,51.9,-,-,-,-,85.0
COc1ccc(/C=N\NC(=O)c2ccccc2)cc1COc1ccc(F)cc1,27.2,-,?,?,-,-
CC1CN(S(=O)(=O)c2cccc(C(=O)OC(C)C(=O)NC3CCCCC3C)c2)CC(C)O1 (centres undefined),-,-,?,-,-,-
Clc1ccccc1CN1CCN(/N=C/C=C/c2ccco2)CC1,26,-,-,-,-,58
CCS(=O)(=O)c1nc(S(=O)(=O)c2ccc(Cl)cc2)c(N2CCC3(CC2)OCCO3)s1,-,-,-,-,-,-
CCCCCC(=O)N/N=C(\C)c1ccc(NC(=O)c2ccco2)cc1,29.8,-,-,-,-,80.9
Cc1ccc(N2CN(CCc3ccccc3)CNC2=S)cc1,-,-,?,9.28µM,-,-
COc1ccccc1Nc1c([N+](=O)[O-])cc(C)cc1[N+](=O)[O-],-,.,10.4µM,-,-,-
O=C(NCCCCNC(=O)c1c(F)c(F)c(F)c(F)c1F)c1c(F)c(F)c(F)c(F)c1F,-,-,-,-,-,-
COc1cc(C(=O)CSc2nccn2C)cc(OC)c1OC,-,-,-,-,-,-
Cc1ccnc(NC(=O)c2ccc3c(c2)C(=O)N(CC2CCCO2)C3=O)c1 (centres undefined),23.7,-,-[5.75 µM],-,-,61.7
O=c1[nH]c2ccccc2n2c(=S)[nH]nc12,-,-,-,-,-,-
O/N=C/c1ccc2cccc(O)c2n1,7.8,-,?,-,-,44
Cc1ccc(N(CC(O)CN2CCCCC2)S(=O)(=O)c2ccccc2[N+](=O)[O-])cc1 (centres undefined),-,-,-,-,-,-
CC1CCCCN1C(=O)COC(=O)c1cccc(NS(=O)(=O)c2ccccc2)c1 (centres undefined),.,.,-,-,-,.
SMILES,CHX counter,NS1 inh,Pf growth 96h,Pf growth 48h,SARS PLP yeast,Shiga inhibitor
COc1ccccc1CCNC(=O)CCn1nc(C)c2c(C)n(-c3ccccc3)nc2c1=O,-,-,-,-,-,-
NC(=O)CCn1c2ccccc2c2ccccc21,-,-,-,-,-,-
CCCC[C@@H](C)/C=C(C)/C=C(\C)C(=O)NC1=C[C@@](O)(/C=C/C=C/C=C/C(=O)NC2=C(O)CCC2=O)[C@@H]2O[C@@H]2C1=O,-,.,.,.,.,-
COc1ccc(NC(=O)c2cc(C3CC3)on2)c(OC)c1,32.9,?,-,-,-,47.3
COc1ccc(/C=N\NC(=O)c2ccccc2OC)cc1COc1c(F)c(F)c(F)c(F)c1F,11.9,-,?,-,-,-
CC(=O)Oc1ccc(/C=C2/C(=O)N(c3ccccc3)N=C2C)cc1,-,-,-,-,-,-
Cc1cc(C)cc(NC(=S)N2C3CCCC2CC(NC(=O)C2CC2)C3)c1 (centres undefined),-,-,-,-,-,-
Cc1ccc(-c2nc(NC(=O)c3cc(C(C)(C)C)nn3C)sc2C)cc1Cl,-,-,2.1µM,1.9µM,-,-
CC1SCC(=NOCc2ccccc2)CS1 (centres undefined),38,-,-,-,-,114
O=C(NC(NC1CCS(=O)(=O)C1)C(=O)c1cccs1)c1ccccc1 (centres undefined),-,-,.,-,-,-
COc1ccc(-c2csc(NC(=O)Cc3ccccc3F)n2)c(OC)c1,14,-,?,?,-,-
COc1cccc(-n2nnc3c(=O)n(Cc4cccc(F)c4)cnc32)c1,-,-,?,-,-,-
Cc1ccc(OC(C)C(=O)N=Nc2c(O)[nH]c3ccc([N+](=O)[O-])cc23)cc1 (centres undefined),-,.,-,-,-,-
CCc1ccc(C(c2ccc(CC)cc2)C(Cl)Cl)cc1,.,.,?,?,-,.
O=C(NCc1ccco1)c1cc2c(s1)CCCCC2,57,-,.,-,-,115
CCCc1cc(=O)[nH]c(SCC(=O)NC(=O)c2ccccc2)n1,-,-,0.41µM,-,-,-
Cc1nc2sc3c(c2c(=O)o1)CC(C)(C)OC3,-,-,14.7µM,-,-,-
O=C1CC(N2CCSCC2)C(=O)N1c1cccc(Cl)c1 (centres undefined),-,.,?,-,-,-
Cc1ccc(NS(=O)(=O)c2ccc3c(c2)NC(=O)CCS3)c(Br)c1,-,-,?,6.6µM,-,-
S=c1[nH]c(-c2ccccc2)cn1-c1ccccc1,-,-,?,-,-,-
NS(=O)(=O)c1ccc(CCNC(=O)c2ccc3nc4ccc(Cl)cc4c(=O)n3c2)cc1,-,.,-,12µM,-,-
Cc1cccc(-n2ncc3c(NCCCn4ccnc4)ncnc32)c1,61.8,-,?,?,-,74.5
CC(C)N(C)CCOC(=O)c1ccc2c(c1)OCCO2,16,-,-,-,-,-
Cc1nn(-c2ccccn2)c(C)c1Oc1ccccc1O,-,-,2.62µM,.,-,-
Cn1c(=O)c2c(ncn2CC(=O)OCC(=O)Nc2cc(Cl)ccc2Cl)n(C)c1=O,-,-,-,-,-,-
CC(NC(=O)c1cc2ccccc2o1)c1ccccc1 (centres undefined),-,-,-,-,-,-
CC(C)CC(=O)c1c[nH]c(C(=O)NCc2ccc(F)cc2)c1,-,-,-,-[0.00184 µM],-,-
Fc1ccc(-c2nnc(-c3ccc(Cl)cc3)o2)cc1,18,-,-,.,-,46
N#C/C(=C\c1cn(-c2ccccc2)nc1-c1cc2ccccc2o1)c1nc2ccccc2[nH]1,46,-,0.66µM,1µM,-,121
